A number with no mark means an inactive call. Active and inactive are the calls of the source. Calls come from the whole dose curve; as a rule, active = well fitted curve in the direction sought with a large enough effect in the repeat runs; inconclusive = weak or mixed curves; inactive = flat fitted curve, though single readings scatter.
assay: qHTS assay to test for compound auto fluorescence at 590 nm (red) in HEK293 cell free culture (AID 720683); details: cell-free medium autofluorescence, Ex540/Em590 red; series mostly up to 91.3 µM
From the text: U.S. Tox21 Program National Center for Advancing Translational Sciences [NCATS] NIH Chemical Genomics Center [NCGC] U.S. Environmental Protection Agency [EPA] National Institutes of Environmental Health Sciences [NIEHS] National Toxicology Program [NTP] U.S. Food and Drug Administration [FDA] Tox21 Assay Overview: Compound auto fluorescence often interferes with screening of the compound library against various biological targets and signaling pathways. Some of these compounds may have fluorophoric properties. Such properties may interfere with the assay outputs resulting in false positives and/or negatives. To decrease such complications and ensure the compound activities are relevant in terms of biological response, the Tox21 10K compound library was screened for auto fluorescence. From the fluorophores used as reporter signals in our screening assays, the auto fluorescence equivalencies of compounds against three fluorophores have been evaluated: Triamterene, Fluorescein and Rose Bengal sodium for blue, green and red fluorescence, respectively. The fluorescence intensities were measured using Excitation/Emission wavelengths at 405/460nm, 485/535nm and 540/590nm for blue, green and red labels, respectively. This assay includes the red fluorescence data.
Tox21 Assay Protocol Summary: 5 uL of culture medium (DMEM containing 10% FBS) per well was dispensed into black wall/clear bottom 1536-well plates using a Multidrop Combi Dispenser (ThermoFisher Scientific, Waltham, MA). After 23 nL compound or DMSO vehicle was transferred into assay plate by a pintool work station (Kalypsys, San Diego, CA), fluorescence intensities in the assay plates were measured by an Envision (PerkinElmer, Shelton, CT) plate reader using three labels for measuring blue, green and red fluorescence at […] 460, 535 and 590nm respectively.
% is set by controls: 0 for no effect and ±100 for the full control effect.

Structure (SMILES) | outcome | fluorescence, % of fluorescent control
COc1cc(CNC(=O)CCCC/C=C/C(C)C)ccc1O | inactive | 
C[C@H]1C[C@H]2[C@@H]3CCC4=CC(=O)C=C[C@]4(C)[C@@]3(F)[C@@H](O)C[C@]2(C)[C@@]1(O)C(=O)COP(=O)(O)O | inactive | 
CC(=O)c1cccnc1 | inactive | 
CCCCCCCCCC(C)C=O (stereo not given) | inactive | 
O=C(O)c1ccc2c(c1)nc(C(=O)NC1CCN(C3CC3)CC1)n2Cc1cc(-c2ccc(Cl)s2)on1 |  | 0.116% [at 18.6 µM]
CCCC(=O)OCCC(C)C | inactive | 
COC(=O)C(C)(C)C | inactive | 
CCC1=C(C)CN(C(=O)NCCc2ccc(S(=O)(=O)NC(=O)NC3CCC(C)CC3)cc2)C1=O (stereo not given) | inactive | 
CCCOC(C)=O | inactive | 
O=C(O)c1ccccc1-n1cc(C(=O)O)c(=O)c2cc(Nc3c(F)cc(F)cc3Cl)c(Cl)cc21 | inactive | 
CCC(=O)O[C@@H]1C[C@H]2CC[C@]1(C)C2(C)C | inactive | 
CC(=O)Nc1ccccc1O | inactive | 
O=[N+]([O-])c1ccc(Cl)cc1Cl | inactive | 
CCCCCCCCC(=O)OCC(C)OC(=O)CCCCCCCC (stereo not given) | inactive | 
CO[C@@H]1COCC[C@@H]1N[C@@H]1CC[C@@](C(=O)N2CCc3ncc(C(F)(F)F)cc3C2)(C(C)C)C1 | inactive | 
COc1ccc(/C=C/c2cc(OC)cc(=O)o2)cc1 | inactive | 
Nc1ccc(C(=O)Oc2ccccc2)c(O)c1 | inactive | 
CCCCCCOC(=O)c1ccccc1 | inactive | 
C=CC(=O)NC(C)(C)C | inactive | 
CC1(C)CC(=O)CC(C)(C)N1 | inactive | 

Structure (SMILES) | outcome | fluorescence, % of fluorescent control
O=C1c2ccccc2C(=O)C1c1ccc2ccccc2n1 | inactive | 
O=C(c1ccc(Cl)cc1)c1ccc(Cl)cc1 | inactive | 
N#Cc1ccc(CC(=O)c2cccc(C(F)(F)F)c2)cc1 | inactive | 
CCOC(OCC)OCC | inactive | 
CCCc1nc(C)c2c(=O)[nH]c(-c3cc(S(=O)(=O)N4CCN(CC)CC4)ccc3OCC)nn12 | inactive | 
COC(=O)Cc1cccc2ccccc12 | inactive | 
O=Cc1ccc([N+](=O)[O-])cc1 | inactive | 
CC(C)(Cc1c[nH]c2ccccc12)NCC(O)COc1ccccc1C#N (stereo not given) | inactive | 
Nc1ccc(F)cc1F | inactive | 
CCCCCCCCCCCCN1CCOCC1 | inactive | 
CCCN(C1CCN(C(=O)C2CCNCC2)CC1)[C@@H]1CCc2ccc(OC)cc2C1 | inactive | 
CCOc1ccc2c(c1)C(C)CC(C)(C)N2 (stereo not given) | inactive | 
CCCCCCCCCCCCCCCCCCCl |  | 0.0246% [at 3.72 µM]
C=CC(=O)OCCCCCCCCCC | inactive | 
Cc1ccc2c(Cl)cc(Cl)c(O)c2n1 | inactive | 
CC(=O)Nc1cccc(N)c1 | inactive | 
CC(=O)OCC(=O)[C@@]1(O)CC[C@H]2[C@@H]3CCC4=CC(=O)C=C[C@]4(C)[C@@]3(F)[C@@H](O)C[C@@]21C |  | 0.0194% [at 18.6 µM]
Cc1c(-c2cccnc2)c2ccccc2n1CCCCC(=O)O | inactive | 
O=C1CCCN1CCO | inactive | 
CC(C)NC(=O)c1ccccc1N | inactive | 

Source: PubChem BioAssay (Tox21)
